Data taken from the supplement of paper PMC10849652.
Of roughly 7,900 targets only a part is listed; those with a hit were picked by preference. About 0.6% of all pairs of compound and target were hits. Values without a mark were called inactive.

Tests used:
Experiment in all cases: log2 fold change, soluble protein after heating vs DMSO (PISA); higher = thermal stabilisation; K562 cells, 10 uM, 30 min; active = over 0.2 and 3.5 SD of the protein, either way, in both replicates (recomputed)
saracatinib = compound: CN1CCN(CCOc2cc(OC3CCOCC3)c3c(Nc4c(Cl)ccc5c4OCO5)ncnc3c2)CC1 [saracatinib]
How it was run: (§1)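 K562 cells at 2×10^6 cells/mL were exposed to 10 μM compound for 30 min, then aliquots were heated for 3 min across 48°C-58°C, pooled, and extracted in PBS containing 0.5% NP-40 at 4°C. The supernatant after 21,000xg for 90 min was taken as soluble protein and measured by TMTpro 16plex LC-MS/MS with channel sums equalised. Thermal stability is reported relative to control samples, with values from duplicates. Fold changes are given on a log2 scale.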

sotrastaurin = compound: CN1CCN(c2nc(C3=C(c4c[nH]c5ccccc45)C(=O)NC3=O)c3ccccc3n2)CC1 [sotrastaurin]
How it was run: as §1

alvocidib = compound: CN1CC[C@H](c2c(O)cc(O)c3c(=O)cc(-c4ccccc4Cl)oc23)[C@H](O)C1 [alvocidib]
How it was run: as §1

Tubastatin A = compound: CN1CCc2c(c3ccccc3n2Cc2ccc(C(=O)NO)cc2)C1 [Tubastatin A]
How it was run: as §1

[1] = compound: CNC(=O)C1=CC=CC=C1NC2=NC(=NC=C2Cl)NC3=C(C=C(C=C3)N4CCOCC4)OC
How it was run: as §1

defactinib = compound: CNC(=O)c1ccc(Nc2ncc(C(F)(F)F)c(NCc3nccnc3N(C)S(C)(=O)=O)n2)cc1 [defactinib]
How it was run: as §1

rucaparib = compound: CNCc1ccc(-c2[nH]c3cc(F)cc4c3c2CCNC4=O)cc1 [rucaparib]
How it was run: as §1

[2] = compound: CNc1nc(-c2ccc3c(N)n[nH]c3c2)cc(N2C[C@@H](C(=O)NC3CCCCC3)CC[C@H]2C)n1
How it was run: as §1

encorafenib = compound: COC(=O)N[C@@H](C)CNc1nccc(-c2cn(C(C)C)nc2-c2cc(Cl)cc(NS(C)(=O)=O)c2F)n1 [encorafenib]
How it was run: as §1

[3] = compound: COC(=O)[C@H](CCSC)NC(=O)C1=C(C=C(C=C1)NC[C@H](CS)N)C2=CC=CC=C2
How it was run: as §1

[4] = compound: COC1=CC=C(C=C1)CN2C=CC3=C2C=C(C=C3)C(=O)NO
How it was run: as §1

filanesib = compound: CON(C)C(=O)N1N=C(c2cc(F)ccc2F)S[C@@]1(CCCN)c1ccccc1 [filanesib]
How it was run: as §1

zotarolimus = compound: CO[C@H]1C[C@@H]2CC[C@@H](C)[C@@](O)(O2)C(=O)C(=O)N2CCCC[C@H]2C(=O)O[C@H]([C@H](C)C[C@@H]2CC[C@H](n3cnnn3)[C@H](OC)C2)CC(=O)[C@H](C)/C=C(\C)[C@@H](O)[C@@H](OC)C(=O)[C@H](C)C[C@H](C)/C=C/C=C/C=C/1C [zotarolimus]
How it was run: as §1

idasanutlin = compound: COc1cc(C(=O)O)ccc1NC(=O)[C@@H]1N[C@@H](CC(C)(C)C)[C@](C#N)(c2ccc(Cl)cc2F)[C@H]1c1cccc(Cl)c1F [idasanutlin]
How it was run: as §1

alisertib = compound: COc1cc(Nc2ncc3c(n2)-c2ccc(Cl)cc2C(c2c(F)cccc2OC)=NC3)ccc1C(=O)O [alisertib]
How it was run: as §1

[5] = compound: COc1cc2nc(-c3cc(F)ccc3O)nc(N[C@@H]3CNC[C@H]3C(C)(C)O)c2cc1OC
How it was run: as §1

gefitinib = compound: COc1cc2ncnc(Nc3ccc(F)c(Cl)c3)c2cc1OCCCN1CCOCC1 [gefitinib]
How it was run: as §1

[6] = compound: COc1cccc2cc(-c3nc([C@H]4CC[C@H](C(=O)O)CC4)n4ncnc(N)c34)[nH]c12
How it was run: as §1

lapatinib = compound: CS(=O)(=O)CCNCc1ccc(-c2ccc3ncnc(Nc4ccc(OCc5cccc(F)c5)c(Cl)c4)c3c2)o1 [lapatinib]
How it was run: as §1

pictilisib = compound: CS(=O)(=O)N1CCN(Cc2cc3nc(-c4cccc5[nH]ncc45)nc(N4CCOCC4)c3s2)CC1 [pictilisib]
How it was run: as §1

UniProt P49137, sequence (P49137 whole entry, looked up): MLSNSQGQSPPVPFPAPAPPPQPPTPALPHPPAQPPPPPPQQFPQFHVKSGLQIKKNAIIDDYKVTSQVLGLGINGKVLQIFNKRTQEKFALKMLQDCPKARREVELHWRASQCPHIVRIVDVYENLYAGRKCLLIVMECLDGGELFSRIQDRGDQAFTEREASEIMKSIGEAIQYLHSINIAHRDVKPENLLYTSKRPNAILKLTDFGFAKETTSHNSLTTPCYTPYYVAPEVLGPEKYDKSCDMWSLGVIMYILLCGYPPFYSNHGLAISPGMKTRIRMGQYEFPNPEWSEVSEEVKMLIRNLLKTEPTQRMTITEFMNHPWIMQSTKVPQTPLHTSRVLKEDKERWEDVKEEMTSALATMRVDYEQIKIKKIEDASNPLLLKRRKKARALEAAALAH
UniProt Q9BU23, sequence (Q9BU23 whole entry, looked up): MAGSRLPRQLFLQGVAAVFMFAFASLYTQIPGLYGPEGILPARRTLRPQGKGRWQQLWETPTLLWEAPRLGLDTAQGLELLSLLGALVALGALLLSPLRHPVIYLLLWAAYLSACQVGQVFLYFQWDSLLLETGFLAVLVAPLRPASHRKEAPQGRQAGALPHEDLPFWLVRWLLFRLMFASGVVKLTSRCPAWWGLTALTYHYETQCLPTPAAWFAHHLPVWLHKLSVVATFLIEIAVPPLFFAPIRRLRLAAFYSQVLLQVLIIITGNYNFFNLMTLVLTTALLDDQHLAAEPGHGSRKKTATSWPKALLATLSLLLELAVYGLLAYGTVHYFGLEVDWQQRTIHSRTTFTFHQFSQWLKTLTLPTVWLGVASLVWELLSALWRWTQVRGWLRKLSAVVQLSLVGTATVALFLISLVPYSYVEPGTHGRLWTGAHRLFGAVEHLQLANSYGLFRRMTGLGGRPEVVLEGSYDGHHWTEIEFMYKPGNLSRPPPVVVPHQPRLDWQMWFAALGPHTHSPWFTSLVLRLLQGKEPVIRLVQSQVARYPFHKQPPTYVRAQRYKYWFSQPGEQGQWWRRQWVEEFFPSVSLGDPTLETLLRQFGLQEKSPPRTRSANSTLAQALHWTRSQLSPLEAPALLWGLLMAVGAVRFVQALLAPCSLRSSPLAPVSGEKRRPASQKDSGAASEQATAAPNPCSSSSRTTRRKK
UniProt Q9HCC0, sequence (Q9HCC0 whole entry, looked up): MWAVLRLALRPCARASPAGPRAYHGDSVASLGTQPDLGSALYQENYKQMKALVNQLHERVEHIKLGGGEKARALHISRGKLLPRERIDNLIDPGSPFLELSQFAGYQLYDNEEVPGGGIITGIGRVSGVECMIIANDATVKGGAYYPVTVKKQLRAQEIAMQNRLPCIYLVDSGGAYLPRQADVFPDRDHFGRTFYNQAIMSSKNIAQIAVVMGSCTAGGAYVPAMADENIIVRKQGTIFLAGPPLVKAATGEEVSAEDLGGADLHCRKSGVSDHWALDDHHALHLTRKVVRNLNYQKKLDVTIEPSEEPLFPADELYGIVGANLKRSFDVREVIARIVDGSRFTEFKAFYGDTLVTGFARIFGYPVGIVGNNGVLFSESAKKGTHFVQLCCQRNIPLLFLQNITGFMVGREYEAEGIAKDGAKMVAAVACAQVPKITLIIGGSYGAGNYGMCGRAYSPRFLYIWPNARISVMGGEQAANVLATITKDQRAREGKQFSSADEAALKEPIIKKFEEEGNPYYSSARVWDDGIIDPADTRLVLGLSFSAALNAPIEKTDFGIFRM
UniProt O95372, sequence (O95372 whole entry, looked up): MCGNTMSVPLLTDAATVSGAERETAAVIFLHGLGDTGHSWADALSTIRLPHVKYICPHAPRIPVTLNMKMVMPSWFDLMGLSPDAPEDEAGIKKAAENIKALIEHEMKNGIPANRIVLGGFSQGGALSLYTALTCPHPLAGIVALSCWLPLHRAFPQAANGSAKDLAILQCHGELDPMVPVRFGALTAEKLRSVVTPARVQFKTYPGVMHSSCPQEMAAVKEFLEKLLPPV
UniProt Q9UBF1, sequence (Q9UBF1 whole entry, looked up): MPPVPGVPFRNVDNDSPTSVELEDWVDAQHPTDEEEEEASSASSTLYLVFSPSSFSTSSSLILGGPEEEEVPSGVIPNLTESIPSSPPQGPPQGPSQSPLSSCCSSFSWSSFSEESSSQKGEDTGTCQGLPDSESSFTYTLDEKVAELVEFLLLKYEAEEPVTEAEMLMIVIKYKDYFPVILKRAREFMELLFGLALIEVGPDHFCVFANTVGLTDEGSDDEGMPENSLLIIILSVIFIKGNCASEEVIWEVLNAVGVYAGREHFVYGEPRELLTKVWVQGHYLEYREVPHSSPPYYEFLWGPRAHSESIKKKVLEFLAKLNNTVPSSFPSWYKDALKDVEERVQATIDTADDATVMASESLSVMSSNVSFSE
UniProt P45983, sequence (P45983 whole entry, looked up): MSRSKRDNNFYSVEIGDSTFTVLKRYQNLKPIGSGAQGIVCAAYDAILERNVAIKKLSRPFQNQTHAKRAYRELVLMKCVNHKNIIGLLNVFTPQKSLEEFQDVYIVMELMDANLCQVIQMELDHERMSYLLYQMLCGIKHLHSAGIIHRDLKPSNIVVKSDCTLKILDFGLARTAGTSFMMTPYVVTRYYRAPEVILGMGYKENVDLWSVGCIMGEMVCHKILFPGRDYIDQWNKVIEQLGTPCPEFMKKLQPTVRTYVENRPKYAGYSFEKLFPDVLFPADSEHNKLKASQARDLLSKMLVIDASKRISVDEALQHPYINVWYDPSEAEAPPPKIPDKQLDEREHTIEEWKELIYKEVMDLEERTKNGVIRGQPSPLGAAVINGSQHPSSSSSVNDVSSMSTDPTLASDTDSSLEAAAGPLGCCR
UniProt Q14624, sequence (Q14624 whole entry, looked up): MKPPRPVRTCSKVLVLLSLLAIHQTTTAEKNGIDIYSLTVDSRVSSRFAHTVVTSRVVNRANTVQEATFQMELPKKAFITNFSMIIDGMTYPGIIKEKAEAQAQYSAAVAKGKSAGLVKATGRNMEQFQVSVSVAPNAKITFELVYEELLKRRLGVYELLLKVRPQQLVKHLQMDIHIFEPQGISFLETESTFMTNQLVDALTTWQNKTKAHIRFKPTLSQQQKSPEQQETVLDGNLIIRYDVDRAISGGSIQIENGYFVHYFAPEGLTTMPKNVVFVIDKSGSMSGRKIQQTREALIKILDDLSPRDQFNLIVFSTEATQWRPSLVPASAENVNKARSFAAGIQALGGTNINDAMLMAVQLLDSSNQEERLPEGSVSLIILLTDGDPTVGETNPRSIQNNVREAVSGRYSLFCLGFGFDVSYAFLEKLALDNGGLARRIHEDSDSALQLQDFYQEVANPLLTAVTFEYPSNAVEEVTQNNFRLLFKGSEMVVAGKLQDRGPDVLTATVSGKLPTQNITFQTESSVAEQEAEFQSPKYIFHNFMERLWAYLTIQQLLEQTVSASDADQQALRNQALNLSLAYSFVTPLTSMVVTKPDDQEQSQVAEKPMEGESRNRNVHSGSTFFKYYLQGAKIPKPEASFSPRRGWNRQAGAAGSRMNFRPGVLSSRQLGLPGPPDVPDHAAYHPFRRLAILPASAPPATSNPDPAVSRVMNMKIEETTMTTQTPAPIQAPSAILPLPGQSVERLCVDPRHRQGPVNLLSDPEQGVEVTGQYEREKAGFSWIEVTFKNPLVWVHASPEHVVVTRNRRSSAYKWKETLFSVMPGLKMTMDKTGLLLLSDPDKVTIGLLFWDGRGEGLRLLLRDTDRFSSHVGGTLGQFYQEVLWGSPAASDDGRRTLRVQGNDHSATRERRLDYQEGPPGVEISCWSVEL
UniProt Q16891, sequence (Q16891 whole entry, looked up): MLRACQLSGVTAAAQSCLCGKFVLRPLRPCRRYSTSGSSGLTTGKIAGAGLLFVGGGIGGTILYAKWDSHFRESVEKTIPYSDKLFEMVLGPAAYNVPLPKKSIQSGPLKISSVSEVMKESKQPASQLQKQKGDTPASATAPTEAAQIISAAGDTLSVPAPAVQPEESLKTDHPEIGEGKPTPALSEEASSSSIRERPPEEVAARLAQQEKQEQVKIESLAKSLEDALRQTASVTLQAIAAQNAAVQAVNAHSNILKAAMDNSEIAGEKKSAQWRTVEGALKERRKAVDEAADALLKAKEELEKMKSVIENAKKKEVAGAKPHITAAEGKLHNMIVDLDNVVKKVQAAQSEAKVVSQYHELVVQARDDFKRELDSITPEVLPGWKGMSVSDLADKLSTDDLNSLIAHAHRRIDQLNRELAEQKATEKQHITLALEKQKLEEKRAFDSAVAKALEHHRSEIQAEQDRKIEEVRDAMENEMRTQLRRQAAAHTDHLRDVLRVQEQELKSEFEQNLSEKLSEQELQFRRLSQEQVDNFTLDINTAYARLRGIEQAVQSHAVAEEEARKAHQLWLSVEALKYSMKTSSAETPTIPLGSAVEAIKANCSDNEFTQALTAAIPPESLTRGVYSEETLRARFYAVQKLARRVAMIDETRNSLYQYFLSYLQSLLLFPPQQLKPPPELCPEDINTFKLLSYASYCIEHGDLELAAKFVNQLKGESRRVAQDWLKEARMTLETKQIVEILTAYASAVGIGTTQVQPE

Target	log2 fold change (saracatinib)	log2 fold change (sotrastaurin)	log2 fold change (alvocidib)	log2 fold change (Tubastatin A)	log2 fold change [1]	log2 fold change (defactinib)	log2 fold change (rucaparib)	log2 fold change [2]	log2 fold change (encorafenib)	log2 fold change [3]	log2 fold change [4]	log2 fold change (filanesib)	log2 fold change (zotarolimus)	log2 fold change (idasanutlin)	log2 fold change (alisertib)	log2 fold change [5]	log2 fold change (gefitinib)	log2 fold change [6]	log2 fold change (lapatinib)	log2 fold change (pictilisib)
MAGEC2 (UniProt Q9UBF1)	0.092	-0.068	-0.034	-0.013	0.015	-0.056	-0.021	-0.082	0.079	0.003	0.018	-0.032	0.039	-0.045	-0.044	0.015	-0.018	-0.005	-0.004	0.058
MCCC2 (UniProt Q9HCC0)	0.033	0.018	0	0.004	-0.274 (active)	0.008	0.012	-0.05	-0.033	-0.003	0.137	-0.07	0	-0.033	-0.057	-0.022	0.006	0.083	0.001	-0.031
LYPLA2 (UniProt O95372)	-0.063	-0.039	-0.126	0.018	0.007	-0.09	-0.041	-0.01	-0.031	0.087	0.188	0.014	0.002	0.027	0.121	-0.23	0.047	0.044	-0.048	-0.026
ITIH4 (UniProt Q14624)	0.045	0.271	0.005	-0.003	-0.001	0.101	-0.142	-0.124	-0.001	-0.009	0.252	-0.174	-0.896 (active)	0.184	-0.047	-0.146	-0.093	0.277	-0.034	-0.241
MAPK8 isoform 3 (UniProt P45983)	-0.006	0.052	0.087	0.009	0.942 (active)	-0.009	0.031	-0.07	0.029	-0.029	0.025	0.064	0.018	-0.08	0.007	0.234	-0.026	0.035	-0.045	0.287
IMMT isoform 2 (UniProt Q16891)	-0.069	-0.036	-0.071	-0.076	0.131	0.029	0.023	-0.111	0.017	0.067	0.006	-0.101	-0.045	0.04	-0.088	-0.25	-0.006	0.017	-0.151	-0.238
MAPKAPK2 (UniProt P49137)	0.077	-0.035	0	-0.006	-0.01	-0.013	0	-0.022	0.139	0.023	0.066	-0.06	-0.012	-0.054	-0.03	0.118	0.11	0.01	-0.025	0.023
LMF2 (UniProt Q9BU23)	0.006	-0.043	0.035	0.048	0.007	0	0.082	-0.02	0.052	-0.04	-0.041	-0.011	-0.027	-0.02	-0.025	-0.014	0.013	-0.021	0.062	-0.095
